In paper PMC11024108:

target: Stress-70 protein, mitochondrial (UniProt P38646); test: cross-link between two proteins; cross-linking mass spectrometry

Sequence of V-type proton ATPase subunit D, P57746 (P57746 whole entry): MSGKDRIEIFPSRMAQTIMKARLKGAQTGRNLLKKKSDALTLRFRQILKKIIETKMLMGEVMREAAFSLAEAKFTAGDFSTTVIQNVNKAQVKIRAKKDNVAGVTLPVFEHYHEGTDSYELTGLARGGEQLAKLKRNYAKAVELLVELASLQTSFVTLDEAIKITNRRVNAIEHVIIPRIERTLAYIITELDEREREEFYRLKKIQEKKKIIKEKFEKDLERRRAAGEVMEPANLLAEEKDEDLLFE

Row | Substance | listed as a hit
1 | Pyrroline-5-carboxylate reductase 1, mitochondrial, P32322 | yes
2 | Electron transfer flavoprotein subunit beta, P38117 | yes
3 | Mitochondrial import inner membrane translocase subunit TIM44, O43615 | yes

target: V-type proton ATPase 116 kDa subunit a 1 (UniProt Q9Z1G4); test: as above
Sequence (Q9Z1G4 whole entry): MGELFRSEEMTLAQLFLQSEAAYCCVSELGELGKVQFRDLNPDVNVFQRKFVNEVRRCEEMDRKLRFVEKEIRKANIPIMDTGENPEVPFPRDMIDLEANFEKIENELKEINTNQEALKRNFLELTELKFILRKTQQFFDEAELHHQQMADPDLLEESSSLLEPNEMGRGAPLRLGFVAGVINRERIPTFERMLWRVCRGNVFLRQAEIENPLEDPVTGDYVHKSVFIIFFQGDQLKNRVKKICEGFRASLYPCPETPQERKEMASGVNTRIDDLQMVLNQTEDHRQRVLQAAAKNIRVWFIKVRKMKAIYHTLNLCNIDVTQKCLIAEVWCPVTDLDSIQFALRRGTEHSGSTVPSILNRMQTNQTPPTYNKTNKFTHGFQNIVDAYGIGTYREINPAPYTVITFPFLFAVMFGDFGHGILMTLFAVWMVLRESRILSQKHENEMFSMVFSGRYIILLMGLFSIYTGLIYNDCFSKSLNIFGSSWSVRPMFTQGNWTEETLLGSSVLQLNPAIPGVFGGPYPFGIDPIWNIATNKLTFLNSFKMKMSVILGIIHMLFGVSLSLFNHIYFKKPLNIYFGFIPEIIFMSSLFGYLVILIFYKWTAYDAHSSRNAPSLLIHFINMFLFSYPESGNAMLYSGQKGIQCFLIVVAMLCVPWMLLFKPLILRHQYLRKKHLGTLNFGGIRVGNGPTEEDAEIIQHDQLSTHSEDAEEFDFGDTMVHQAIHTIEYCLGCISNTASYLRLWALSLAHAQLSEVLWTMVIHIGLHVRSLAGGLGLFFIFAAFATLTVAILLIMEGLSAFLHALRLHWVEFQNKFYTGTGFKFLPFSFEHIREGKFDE

Row | Substance | listed as a hit
4 | Vesicle-associated membrane protein 1, Q62442 | yes
5 | V-type proton ATPase subunit S1, Q9R1Q9 | yes
6 | V-type proton ATPase subunit H, Q8BVE3 | yes

target: V-type proton ATPase subunit B, brain isoform (UniProt P62814); test: as above
Sequence (P62814 whole entry, canonical isoform): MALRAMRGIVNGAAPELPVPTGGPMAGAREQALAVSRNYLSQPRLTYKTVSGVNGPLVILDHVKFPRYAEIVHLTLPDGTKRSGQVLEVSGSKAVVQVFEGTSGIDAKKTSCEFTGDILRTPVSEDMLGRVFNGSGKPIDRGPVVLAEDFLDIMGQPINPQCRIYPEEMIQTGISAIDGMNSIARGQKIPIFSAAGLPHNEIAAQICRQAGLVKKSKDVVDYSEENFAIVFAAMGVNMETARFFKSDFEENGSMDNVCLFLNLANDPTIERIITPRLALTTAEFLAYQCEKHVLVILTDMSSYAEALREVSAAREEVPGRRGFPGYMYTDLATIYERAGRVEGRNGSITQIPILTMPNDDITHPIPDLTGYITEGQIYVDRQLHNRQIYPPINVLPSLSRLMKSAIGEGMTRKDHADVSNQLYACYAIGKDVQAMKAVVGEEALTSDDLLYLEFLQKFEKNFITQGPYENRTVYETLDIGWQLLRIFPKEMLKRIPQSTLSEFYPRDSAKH

Row | Substance | listed as a hit
7 | V-type proton ATPase catalytic subunit A, P50516 | yes
8 | V-type proton ATPase subunit E 1, P50518 | yes
9 | V-type proton ATPase subunit D, P57746 | yes
